Test results reported in the supplement of paper PMC8975748.
Structures can show the parent of a compound that is named as a salt. ± gives the standard deviation of the averaged measurements.

Legend:
[1] = test system: Saccharomyces cerevisiae BY4741 SeMeCo community; assay: mean cell size (pixel area) (pixels); higher = larger cells; conditions: 10 µM; 24 h; SM minimal medium
Summary of the method: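 Yeast cells were fixed with paraformaldehyde, imaged by automated confocal microscopy and analysed in Harmony to obtain mean cell pixel area per well. They came from a four-plasmid fluorescent Saccharomyces cerevisiae BY4741 community, each plasmid complementing one auxotrophy and carrying a fluorescent marker. Before imaging, 70 µl of culture at OD600 = 0.3 was incubated for 24 h in SM medium in 384-well plates predosed acoustically with drug (final 10 µM). Values are means of 3 replicates. Same SeMeCo high-content imaging drug screen: Selleck FDA-approved drugs at 10 µM, 24 h in SM medium, 384-well plates, 3 replicates.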

[2] = test system: Saccharomyces cerevisiae BY4741 SeMeCo community; assay: z-score of prototroph abundance vs DMSO median; higher = larger share of this subpopulation than in DMSO controls; conditions: 10 µM; 24 h; SM minimal medium; subpopulation (auxotrophy): Prototroph
Summary of the method: (§1)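 Subpopulation abundance was reported as a z-score against the median of vehicle wells. The Saccharomyces cerevisiae BY4741 community, carrying four plasmids that each restored one auxotrophy and encoded a distinct fluorescent protein, was grown 24 h in minimal SM medium in 384-well plates holding library drugs at 10 µM final. Cells were paraformaldehyde-fixed and imaged by automated confocal microscopy, with single-auxotroph fluorescent strains used for thresholds and autofluorescence correction.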

[3] = test system: Saccharomyces cerevisiae BY4741 SeMeCo community; assay: z-score of subpopulation abundance vs DMSO median, subpopulation auxotrophic for M; higher = larger share of this subpopulation than in DMSO controls; conditions: 10 µM; 24 h; SM minimal medium; subpopulation (auxotrophy): M
Summary of the method: as §1

[4] = test system: Saccharomyces cerevisiae BY4741 SeMeCo community; assay: z-score of subpopulation abundance vs DMSO median, subpopulation auxotrophic for L; higher = larger share of this subpopulation than in DMSO controls; conditions: 10 µM; 24 h; SM minimal medium; subpopulation (auxotrophy): L
Summary of the method: as §1

[5] = test system: Saccharomyces cerevisiae BY4741 SeMeCo community; assay: z-score of subpopulation abundance vs DMSO median, subpopulation auxotrophic for U; higher = larger share of this subpopulation than in DMSO controls; conditions: 10 µM; 24 h; SM minimal medium; subpopulation (auxotrophy): U
Summary of the method: as §1

[6] = test system: Saccharomyces cerevisiae BY4741 SeMeCo community; assay: z-score of subpopulation abundance vs DMSO median, subpopulation auxotrophic for H; higher = larger share of this subpopulation than in DMSO controls; conditions: 10 µM; 24 h; SM minimal medium; subpopulation (auxotrophy): H
Summary of the method: as §1

[7] = test system: Saccharomyces cerevisiae BY4741 SeMeCo community; assay: z-score of subpopulation abundance vs DMSO median, subpopulation auxotrophic for LU; higher = larger share of this subpopulation than in DMSO controls; conditions: 10 µM; 24 h; SM minimal medium; subpopulation (auxotrophy): LU
Summary of the method: as §1

[8] = test system: Saccharomyces cerevisiae BY4741 SeMeCo community; assay: z-score of subpopulation abundance vs DMSO median, subpopulation auxotrophic for LM; higher = larger share of this subpopulation than in DMSO controls; conditions: 10 µM; 24 h; SM minimal medium; subpopulation (auxotrophy): LM
Summary of the method: as §1

[9] = test system: Saccharomyces cerevisiae BY4741 SeMeCo community; assay: z-score of subpopulation abundance vs DMSO median, subpopulation auxotrophic for HU; higher = larger share of this subpopulation than in DMSO controls; conditions: 10 µM; 24 h; SM minimal medium; subpopulation (auxotrophy): HU
Summary of the method: as §1

[10] = test system: Saccharomyces cerevisiae BY4741 SeMeCo community; assay: z-score of subpopulation abundance vs DMSO median, subpopulation auxotrophic for HL; higher = larger share of this subpopulation than in DMSO controls; conditions: 10 µM; 24 h; SM minimal medium; subpopulation (auxotrophy): HL
Summary of the method: as §1

[11] = test system: Saccharomyces cerevisiae BY4741 SeMeCo community; assay: z-score of subpopulation abundance vs DMSO median, subpopulation auxotrophic for HLU; higher = larger share of this subpopulation than in DMSO controls; conditions: 10 µM; 24 h; SM minimal medium; subpopulation (auxotrophy): HLU
Summary of the method: as §1

[12] = test system: Saccharomyces cerevisiae BY4741 SeMeCo community; assay: z-score of subpopulation abundance vs DMSO median, subpopulation auxotrophic for HLM; higher = larger share of this subpopulation than in DMSO controls; conditions: 10 µM; 24 h; SM minimal medium; subpopulation (auxotrophy): HLM
Summary of the method: as §1

[13] = test system: Saccharomyces cerevisiae BY4741 SeMeCo community; assay: z-score of subpopulation abundance vs DMSO median, subpopulation auxotrophic for HUM; higher = larger share of this subpopulation than in DMSO controls; conditions: 10 µM; 24 h; SM minimal medium; subpopulation (auxotrophy): HUM
Summary of the method: as §1

[14] = test system: Saccharomyces cerevisiae BY4741 SeMeCo community; assay: z-score of subpopulation abundance vs DMSO median, subpopulation auxotrophic for LUM; higher = larger share of this subpopulation than in DMSO controls; conditions: 10 µM; 24 h; SM minimal medium; subpopulation (auxotrophy): LUM
Summary of the method: as §1

[15] = test system: Saccharomyces cerevisiae BY4741 SeMeCo community; assay: z-score of subpopulation abundance vs DMSO median, subpopulation auxotrophic for HLUM; higher = larger share of this subpopulation than in DMSO controls; conditions: 10 µM; 24 h; SM minimal medium; subpopulation (auxotrophy): HLUM
Summary of the method: as §1

[16] = test system: Saccharomyces cerevisiae BY4741 SeMeCo community; assay: z-score of subpopulation abundance vs DMSO median, subpopulation auxotrophic for HM; higher = larger share of this subpopulation than in DMSO controls; conditions: 10 µM; 24 h; SM minimal medium; subpopulation (auxotrophy): HM
Summary of the method: as §1

[17] = test system: Saccharomyces cerevisiae BY4741 SeMeCo community; assay: z-score of subpopulation abundance vs DMSO median, subpopulation auxotrophic for UM; higher = larger share of this subpopulation than in DMSO controls; conditions: 10 µM; 24 h; SM minimal medium; subpopulation (auxotrophy): UM
Summary of the method: as §1

SMILES | mean cell size [1] | z-score of prototroph abundance [2] | z-score of subpopulation abundance [3] | z-score of subpopulation abundance [4] | z-score of subpopulation abundance [5] | z-score of subpopulation abundance [6] | z-score of subpopulation abundance [7] | z-score of subpopulation abundance [8] | z-score of subpopulation abundance [9] | z-score of subpopulation abundance [10] | z-score of subpopulation abundance [11] | z-score of subpopulation abundance [12] | z-score of subpopulation abundance [13] | z-score of subpopulation abundance [14] | z-score of subpopulation abundance [15] | z-score of subpopulation abundance [16] | z-score of subpopulation abundance [17]
CN[C@@H]1[C@@H](O)[C@@H](O[C@@H]2[C@@H](O)[C@H](O[C@H]3OC(CN)=CC[C@H]3N)[C@@H](N)C[C@H]2N)OC[C@]1(C)O [Sisomicin sulfate] | 12.12 ± 0.053 | -0.71 | 1.6 | 1.01 | 0.55 | -0.72 | 0.28 | 1.22 | 0.07 | 0.51 | 0.06 | 0.84 | 0.52 | 1.13 | 2.37 |  | 
Nc1nc2[nH]cc(CCc3ccc(C(=O)N[C@@H](CCC(=O)O)C(=O)O)cc3)c2c(=O)[nH]1 [Pemetrexed] | 14.85 ± 0.13 | 3.89 | -9.06 | 1.61 |  | 5.02 | 0.04 | -3.17 |  | 2.81 | 4.74 | 0.42 | -4.52 | -3.17 |  | -4.62 | -7.46
CCCCCC(=O)O[C@]1(C(C)=O)CC[C@H]2[C@@H]3CCC4=CC(=O)CC[C@]4(C)[C@H]3CC[C@@]21C [Hydroxyprogesterone caproate] | 12.47 ± 0.039 | -1.13 | 0.22 | 1.21 | -0.21 |  | 0.72 | 1.5 | 1.19 | 1.2 | 0.62 | 0.65 | 1.38 | 1.15 | 0.74 |  | 0.42
Cn1c([N+](=O)[O-])cnc1COC(N)=O [Ronidazole] | 12.5 ± 0.033 | 1.22 | -0.37 | -0.01 | 0.01 | -1.34 | -0.22 | -0.82 | -1.13 | -0.38 | -0.68 | -0.96 | -0.57 | -0.5 | -0.24 |  | -0.8
CC(C)c1c(C(=O)Nc2ccccc2)c(-c2ccccc2)c(-c2ccc(F)cc2)n1CC[C@@H](O)C[C@@H](O)CC(=O)O [Atorvastatin] | 11.1 ± 0.15 | -2.62 | -2.26 | 1.5 |  | 6.46 | 1.58 | -0.19 | 2.62 | 5.39 | 1.73 | 1.21 | 2.1 | 0.92 |  | 2.44 | 
CC(C)(C)CC(C)(C)c1ccc(OCCOCC[N+](C)(C)Cc2ccccc2)cc1 [Benzethonium Chloride] | 11.7 ± 0.27 |  | -2.12 | -0.55 |  | 0.3 | -0.86 | -0.72 | 0.13 | -0.38 | -0.61 | -0.12 | -0.76 | 0.65 |  | -1.27 | 
CN1CCCN=C1/C=C/c1cccs1 [Pyrantel Pamoate] | 12.8 ± 0.19 | 0.2 | 1.45 | -0.64 | 0.04 | 1.26 | -0.11 | -0.65 |  | -0.22 | 0.47 | 0.61 | -0.34 | -0.44 |  | 0.03 | -1.25
NC(=O)Cc1cccc(C(=O)c2ccccc2)c1N [Nepafenac] | 12.3 ± 0.27 |  | 0.62 | 1.39 | -1.24 | -0.38 | -0.55 | 1.58 | -1.05 |  | 0.04 | -0.23 | -0.01 |  |  | 0.5 | -0.53
CC[N+](CC)(CC)CCOc1cccc(OCC[N+](CC)(CC)CC)c1OCC[N+](CC)(CC)CC [Gallamine Triethiodide] | 12.6 ± 0.14 |  | 0.42 | -0.79 | 0.76 | -0.16 | 0.16 | -0.42 | 0.25 | -1.15 | 0.07 | -0.27 | 0.25 | -0.03 |  | -0.01 | 0.33
Cc1ccc(-c2ncc(Cl)cc2-c2ccc(S(C)(=O)=O)cc2)cn1 [Etoricoxib] | 12.4 ± 0.17 | -0.04 | 0.51 | 0.57 | -0.32 | -0.35 | -0.52 | 0.07 | -0.51 | -0.03 | 0.34 | -0.16 | -0.71 | -0.03 |  | -0.1 | 0.52
Cc1nc2n(c(=O)c1CCN1CCC(c3noc4cc(F)ccc34)CC1)CCCC2O (stereo not drawn) [Paliperidone] | 12 ± 0.24 | 0.1 | 0.41 | -0.99 | 0.75 |  | -0.02 | -0.14 | 0.19 | -1.06 | -0.96 | -1.03 | 0.09 | -1.04 |  | 0.04 | 0.49
CN(C)CCC[C@@]1(c2ccc(F)cc2)OCc2cc(C#N)ccc21 [Escitalopram Oxalate] | 12.4 ± 0.18 | 1.15 | 0.05 | 0.5 | -0.79 | -0.42 | -0.08 | 0.48 | -0.95 |  | -0.25 | -0.63 | -0.36 | -0.28 | 0.18 |  | -0.53
COc1ccc2[nH]c([S+]([O-])Cc3ncc(C)c(OC)c3C)nc2c1 (stereo not drawn) [Omeprazole Sodium] | 12.1 ± 0.19 | 0.8 | -0.71 | 0.3 | -1.22 | 1.92 | -0.12 | -0.57 | -0.78 | 0.77 | 0.43 | -0.14 | -0.81 | -0.98 | -0.1 |  | 
CN[C@@H]1[C@@H](O[C@H]2O[C@H](CO)[C@@H](N)[C@H](O)[C@H]2O)OC2C[C@@H](N)[C@@H](O[C@H]3[C@H](O)[C@@H](O)[C@H](N)C[C@@H]3N)OC2[C@@H]1O (stereo partly drawn) [Apramycin Sulfate] | 12 ± 0.25 | -0.43 | -0.24 | -0.01 | 0.87 |  | 0.41 | 0.1 |  | 0.24 | 0.36 | 0.1 | 0.37 | 0.97 |  | 0.03 | 0.56
CCN1CCC[C@H]1CNC(=O)c1cc(S(N)(=O)=O)ccc1OC [Levosulpiride] | 12.5 ± 0.17 | 0.49 | -0.33 | -0.4 |  | -0.73 | 0.1 | -0.65 |  | -0.21 | -1.02 | -0.19 | 0.24 |  |  | -0.96 | 0.08
